Source: PubChem BioAssay (National Center for Advancing Translational Sciences (NCATS))
PKM2 activator: increases activity of human pyruvate kinase M2 | AID 1631 | purified PKM2, Kinase-Glo ATP luminescence, activation; response scale: 0% is enzyme alone, no compound | Potency, µM (series often up to 57.5 µM), for the others: at the highest dose activation, most hits filed as activators | 260,000 compounds, 0.34% hits | P14618; also: potency is read from the fitted curve at half-maximal effect; % is scaled to controls: 0 for no effect and ±100 for the full control effect; nearly all actives have a fitted effect of over 55% in size
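hPK-M2, >95% pure; 0.1 mM ADP / 0.5 mM PEP final; imidazole pH7.2 buffer w/ 7 mM MgCl2, 50 mM KCl; 1 h RT; Kinase-Glo lum. Intermediate enzyme activity for dual inhibitor/activator qHTS.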
ClpP mod: qHTS Assay for Activators of ClpP | purified B. subtilis ClpP, FRET peptide cleavage, 20 min | Potency, µM (top dose mostly 57.5 µM), without a hit: at the highest dose activity change, negative = active | 340,000 compounds, 1.9% hits | AID 651965, 2013; active = well fitted falling curve with a large enough effect; inconclusive = small, poorly fitted or top-dose-only effect; inactive = no such curve, though single readings can be large or run the other way; also: potency is read from the fitted curve at half-maximal effect; the source files actives as falling curves though it sought activators and does not explain the sign; nearly all actives have a fitted effect of over 65% in size
Target sequence (P80244 whole entry, looked up): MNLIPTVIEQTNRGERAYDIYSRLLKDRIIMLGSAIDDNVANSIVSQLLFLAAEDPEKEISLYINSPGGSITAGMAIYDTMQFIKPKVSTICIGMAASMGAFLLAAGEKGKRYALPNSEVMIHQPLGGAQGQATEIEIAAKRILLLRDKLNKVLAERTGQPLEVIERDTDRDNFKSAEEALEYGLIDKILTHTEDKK
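Purified B. subtilis ClpP, 10 microg/mL final in Tris/HCl pH8 with KCl, BSA, glycerol and Tween-20, cleaved an Abz/nitrotyrosine-quenched decapeptide. Fluorescence (ex 320, em 430) was read at 0 and 20 min at room temperature. Delta was normalized to 5.8 microM ADEP and DMSO/no-enzyme controls.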
NPSR antag: blocks cAMP signaling of the human neuropeptide S receptor. Q6W5P4. CHO-NPSR cells, cAMP TR-FRET, antagonist mode. Potency, µM (top dose mostly 38.3 µM), for inactives: top-dose activity change, negative = inhibition, actives largely listed as inhibitors. 220,000 compounds, 1% hits. AID 1461; also: potency is read from the fitted curve at half-maximal effect; % is scaled to controls: 0 for no effect and ±100 for the full control effect; nearly all actives have a fitted effect of over 50% in size
Target sequence (Q6W5P4 whole entry, looked up): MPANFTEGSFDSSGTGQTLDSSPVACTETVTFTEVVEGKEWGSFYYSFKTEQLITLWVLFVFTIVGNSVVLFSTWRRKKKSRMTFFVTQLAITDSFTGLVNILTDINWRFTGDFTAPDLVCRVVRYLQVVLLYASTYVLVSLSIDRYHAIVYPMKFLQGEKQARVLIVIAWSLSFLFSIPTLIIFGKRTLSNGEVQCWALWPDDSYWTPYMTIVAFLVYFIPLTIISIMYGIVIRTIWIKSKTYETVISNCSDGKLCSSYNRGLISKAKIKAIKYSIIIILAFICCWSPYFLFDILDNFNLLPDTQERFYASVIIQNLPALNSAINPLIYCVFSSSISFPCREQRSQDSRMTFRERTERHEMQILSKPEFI
IL2 activator: activates IL-2 in a cell-based reporter assay | IL-2 activation reporter assay, cell-based qHTS; stimulated with anti-CD3/CD4/CD28 beads; in transgenic mouse T cells | activation, % (series mostly up to about 46 µM) | 360,000 compounds, 0.065% hits; in the data active = activation above about 50%; inconclusive = mostly about 30% to 49%; also: 0% is about no effect
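Unstimulated transgenic mouse T cells, 750 per well, received compound and, after 60 minutes, anti-CD3/anti-CD4 bead plus anti-CD28 stimulation. EGFP and DsRed were quantified after 18 hours.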
Starred values were filed as active, the others as inactive; [ ] = dose if it differs, or a comment. This is a sample that favours compounds with a hit; in the whole collection about 2% have one here. Unless noted, calls follow the shape of the dose curve; as a rule, active = well fitted curve in the direction sought with a large enough effect; inconclusive = small, poorly fitted or top-dose-only effect, or another doubt; inactive = no such curve, though single readings can be large; an effect the other way counts as inactive or inconclusive.

How did CCOc1cc(/C=C\[N+](=O)[O-])ccc1OCC(=O)Nc1ccccc1C do in these assays?
PKM2 activator: inconclusive; ClpP mod: 0%; NPSR antag: 4µM*; IL2 activator: -2

What do the screens show for `COc1ccc(OCC(O)CNCc2ccco2)cc1` (stereo unspecified)?
PKM2 activator: 12%; ClpP mod: 1%; NPSR antag: -26%[46.1 µM]; IL2 activator: 0

Results for COc1cc2[nH]c(=O)n(CCC(=O)NC3CCCC3)c(=O)c2cc1OC ?
PKM2 activator: -11%; ClpP mod: 28µM*; NPSR antag: 1%[46.1 µM]; IL2 activator: 1

What do the screens show for `COc1ccc(-c2nc(CSCC(=O)NC3CCCc4ccccc43)c(C)o2)cc1OC` (stereo unspecified)?
PKM2 activator: 7%; ClpP mod: 28µM*; NPSR antag: -24%[46.1 µM]; IL2 activator: -2

How did COc1ccc(C2=NN(C(=O)CN3CCOCC3)C(c3nc4ccccc4[nH]3)C2)cc1 (stereo unspecified) do in these assays?
NPSR antag: 18%; IL2 activator: 3

Results for Cc1nnc(N2C(=O)c3cccc4cccc(c34)C2=O)s1 ?
PKM2 activator: 2%; ClpP mod: 28µM*; NPSR antag: -12%[46.1 µM]; IL2 activator: -1

What do the screens show for `COc1ccnc(Oc2ccccc2)c1C(=O)N/C=N/OCc1ccccc1F`?
PKM2 activator: 0%; NPSR antag: 4%; IL2 activator: 0

How did CCOC(=O)CNc1c(-c2ccc(Cl)cc2)nc2cnccn12 do in these assays?
PKM2 activator: -3%; ClpP mod: 28µM*; NPSR antag: 1%[46.1 µM]; IL2 activator: -2

What do the screens show for `CCOC(=O)CNc1c(-c2ccc(F)cc2)nc2cnccn12`?
PKM2 activator: 5%; ClpP mod: 25µM*; NPSR antag: -26%[46.1 µM]; IL2 activator: -1

How did NS(=O)(=O)c1ccc(CNC(=O)c2ccc3c(c2)OCO3)cc1 do in these assays?
ClpP mod: -11%; IL2 activator: 1

Results for CC(=O)c1cccc(NC(=S)NC2CCCCC2)c1 ?
PKM2 activator: 3%; ClpP mod: 14µM*; NPSR antag: -2%; IL2 activator: 0

Results for CC(C)(C)OC(=O)N1CCC(NC(=O)c2[nH]cnc2C(=O)Nc2ccccc2F)CC1 ?
ClpP mod: 2%; IL2 activator: -3

Results for CCn1cc(/C=C(\NC(=O)c2ccccc2F)C(=O)N2CCOCC2)c2ccccc21 ?
ClpP mod: -4%; IL2 activator: -4

Results for Cc1ccc(NC(=O)CSc2nnc(-c3ccncc3)n2C)cc1S(=O)(=O)N1CCOCC1 ?
PKM2 activator: 3%; NPSR antag: 4%; IL2 activator: 1

Results for Cc1cc(=O)oc2cc(OCC(=O)NCc3ccco3)ccc12 ?
PKM2 activator: -1%; ClpP mod: 28µM*; NPSR antag: 10%[46.1 µM]; IL2 activator: 2

How did Cc1ccc(/C=C/c2nnc(-c3cccs3)o2)cc1 do in these assays?
PKM2 activator: -3%; ClpP mod: 8.9µM*; NPSR antag: inconclusive; IL2 activator: 0

What do the screens show for `Cc1cc(C)n(-c2nc(Nc3ccccc3C(F)(F)F)nc(-n3nc(C)cc3C)n2)n1`?
PKM2 activator: 10%; ClpP mod: -14%; NPSR antag: 0.32µM*; IL2 activator: 0

What do the screens show for `C=CCNC(=S)N/N=C/c1ccc(N(CC)Cc2ccccc2)cc1`?
PKM2 activator: -1%; ClpP mod: 8.9µM*; NPSR antag: -35%; IL2 activator: 0

Results for Oc1cccc2ccc[n+](CC(O)Cn3c4ccccc4c4ccccc43)c12 (stereo unspecified) ?
PKM2 activator: -12%; ClpP mod: -1%; NPSR antag: -12%[46.1 µM]; IL2 activator: -1

What do the screens show for `Cc1cc(=O)oc2cc(OCC(=O)NCc3cccnc3)ccc12`?
PKM2 activator: -1%; ClpP mod: 25µM*; NPSR antag: -2%[46.1 µM]; IL2 activator: 0

How did CN1CCN(/C=N/c2c(C#N)cnn2C)CC1 do in these assays?
PKM2 activator: -2%; ClpP mod: 0%; NPSR antag: 9%[46.1 µM]; IL2 activator: 1

Results for O=C(Nc1ccccc1N1CCOCC1)c1ccc(F)c(S(=O)(=O)N2CCOCC2)c1 ?
ClpP mod: -1%; IL2 activator: 1

What do the screens show for `CC1(C)Cc2c(cnn2-c2ccc(F)cc2)C(NC(=O)CCN2CCCCO2)C1` (stereo unspecified)?
PKM2 activator: 0%; ClpP mod: 25µM*; IL2 activator: 0

How did Cc1cccc(NCc2cc(Cl)ccc2O)n1 do in these assays?
PKM2 activator: 5%; ClpP mod: -4%; NPSR antag: inconclusive; IL2 activator: -2

Results for Cc1cccc(NC(=O)CCCC(=O)OC(C)C(=O)c2ccccc2)c1 (stereo unspecified) ?
PKM2 activator: 2%; IL2 activator: 1

What do the screens show for `CC(C)Cn1cc(C(=O)NCCCN2CCC(C)CC2)c2c3ccccc3n(C)c2c1=O`?
IL2 activator: -4

How did COc1ccc(C(C(=O)NC2CCCC2)N(C(=O)c2ccco2)c2ccccc2OC)cc1 (stereo unspecified) do in these assays?
IL2 activator: -3

How did Cc1cccc(N2C(N)=C(C#N)C(C#N)(C#N)C2c2ccccc2)c1 (stereo unspecified) do in these assays?
PKM2 activator: 9%; ClpP mod: 14µM*; NPSR antag: -28%[46.1 µM]; IL2 activator: 0

How did CCOc1ccc(-n2ccn(CC(=O)NCCc3ccccc3)c(=O)c2=O)cc1 do in these assays?
ClpP mod: inconclusive; IL2 activator: 0

Results for COc1ccc(/C=C(\C#N)C(=O)N2CCOCC2)cc1Br ?
PKM2 activator: 6%; ClpP mod: 25µM*; NPSR antag: -14%[46.1 µM]; IL2 activator: -3

What do the screens show for `CCCCn1c(=NC(=O)c2ccc3c(c2)OCO3)c(C#N)cc2c(=O)n3cccc(C)c3nc21`?
PKM2 activator: 2%; ClpP mod: 32µM*; NPSR antag: -11%[46.1 µM]; IL2 activator: 0

How did O=C(Nc1ccc2nc(SCC(=O)N3CCc4ccccc43)sc2c1)c1ccc(Cl)cc1 do in these assays?
ClpP mod: 24%

What do the screens show for `COc1ccc(C(=O)N(Cc2ccco2)Cc2ccc(C)o2)cc1`?
ClpP mod: 1%

Results for C=CCc1cccc(CNc2nc3ccccc3n2CC)c1O ?
PKM2 activator: inconclusive; ClpP mod: -3%; NPSR antag: inconclusive; IL2 activator: 0

How did O=C(/C=C/c1ccccc1Cl)c1ccc(O)cc1 do in these assays?
PKM2 activator: -1%; NPSR antag: 7%; IL2 activator: 0

How did O=C(COc1coc(CN2CCc3ccccc3C2)cc1=O)N1CCOCC1 do in these assays?
ClpP mod: 28µM*; IL2 activator: 2

What do the screens show for `COc1ccc(C(=O)Nc2scc(-c3ccc(Cl)cc3Cl)c2C(N)=O)cc1`?
PKM2 activator: inconclusive; ClpP mod: 28µM*; NPSR antag: inconclusive; IL2 activator: 0

Results for CCOC(=O)c1c(-c2ccccc2)oc2ccc(OCc3ccc(C)cc3)cc12 ?
ClpP mod: 4%

Results for N#CC1=C(N)N(c2ccccc2)C(c2cccc([N+](=O)[O-])c2)C1(C#N)C#N (stereo unspecified) ?
PKM2 activator: 11%; ClpP mod: 1%; NPSR antag: -24%[46.1 µM]; IL2 activator: -5

Results for Cc1cccc2nc(-c3ccccc3)nc(N3CCC(O)(c4ccc(Cl)cc4)CC3)c12 ?
PKM2 activator: -1%; ClpP mod: 14µM*; NPSR antag: -35%; IL2 activator: 1
